Bioassay records: PubChem, NMMLSC
In the library only some 0.37% were active in any assay of this set; here they are far more common.
Rab2 wt GTP: changes GTP binding to wildtype dog Rab2A, up or down; actives 0.19% (n = 190,000); GTP binding activity, % at 10 µM; P61105; AID 760; GST-Rab2 wt beads, Bodipy-GTP binding, flow cytometry;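 active = GTP binding activity at least 20 points away from 100%, either lowered or raised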
HRas wt GTP bind: changes GTP binding to wildtype human HRas. GST-Ras wt beads, Bodipy-FL-GTP binding, flow cytometry; actives lie on both sides. GTP binding activity, % at 10 µM. actives 0.14% (n = 190,000);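 active = GTP binding activity at least 20% away from the 100% baseline, either lowered as inhibitor or raised as activator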
Target sequence (P01112 whole entry, looked up): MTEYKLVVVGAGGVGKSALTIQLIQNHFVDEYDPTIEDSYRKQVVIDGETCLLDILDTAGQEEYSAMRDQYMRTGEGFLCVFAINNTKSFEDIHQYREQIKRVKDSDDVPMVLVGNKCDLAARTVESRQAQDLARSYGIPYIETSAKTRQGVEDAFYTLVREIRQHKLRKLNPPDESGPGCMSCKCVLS
Rac1 mut GTP: human Rac1 activated mutant GTP binding change | percent activity (GTP binding), % at 10 µM | P63000 | actives 0.11% (n = 190,000) | GST-Rac1 activated beads, fluorescent GTP binding, flow cytometry; actives lie on both sides; 100% means binding = to untreated wells;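 active = GTP binding at least 20 percentage points away from the 100% baseline, in either direction, so actives lie on both sides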
Rac1 wt GTP bind: alters GTP binding to wildtype human Rac1; GTP binding activity (% of control), % at 10 µM; actives 0.27% (n = 190,000); GST-Rac1 beads, fluorescent GTP binding, flow cytometry; actives lie on both sides; 0 = cold GTP competed, 100 = untreated;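 active = GTP binding activity at least 20 points away from the 100% control level, either lower or higher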
Rab7 wt GTP bind: dog Rab7 wildtype GTP binding, inhibitors and activators; AID 758; actives 0.055% (n = 190,000); GST-Rab7 beads, fluorescent GTP binding, flow cytometry; actives lie on both sides; untreated = 100%, excess cold GTP = 0%; GTP binding activity (percent of control), % at 10 µM;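 active = fluorescent GTP binding to Rab7 beads changed by at least 20 points from the 100% baseline, either direction, mostly lower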;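 note: median green fluorescence of bound Bodipy-FL-GTP per Rab7 bead population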
Cdc42 wt GTP: modulators (inhibitors or activators) of GTP binding to human Cdc42 wildtype; P60953; GST-Cdc42 beads, Bodipy-GTP binding, flow cytometry; actives lie on both sides; percent activity (GTP binding), % at 10 µM; actives 0.2% (n = 190,000); AID 761;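 active = percent activity GTP binding at least 20 points away from the 100% baseline, either down as inhibitor or up as activator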;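 note: median bead fluorescence of bound Bodipy-FL-GTP at 100 nM; below 100% means less GTP binding so inhibitor and above means activator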
Target sequence (P60953 whole entry, looked up): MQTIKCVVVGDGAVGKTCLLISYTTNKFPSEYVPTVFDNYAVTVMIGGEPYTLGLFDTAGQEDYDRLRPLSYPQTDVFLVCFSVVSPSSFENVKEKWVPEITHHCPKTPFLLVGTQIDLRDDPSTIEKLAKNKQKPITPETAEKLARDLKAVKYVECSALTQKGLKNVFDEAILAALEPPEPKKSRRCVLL
Hits are given with their value; 0 = inactive; [ ] = another dose, or the depositor's remark.

SMILES	Rab2 wt GTP	HRas wt GTP bind	Rac1 mut GTP	Rac1 wt GTP bind	Rab7 wt GTP bind	Cdc42 wt GTP
COc1cc(/C=N/NC(=O)c2cc3ccccc3cc2O)ccc1OCCN1CCCCC1	0	0	76	0	0	0
COc1ccc(CCNC(=O)C2CC(=O)N(C3CCCC3)C2)cc1OC (stereo unspecified)	0	0	0	0	0	0
COc1cccc(/C=N/NC(=O)C(C)Sc2ccccc2)c1 (stereo unspecified)	0	0	0	0	0	0
Cc1nn(Cc2ccc(Cl)cc2)c2sc(C(=O)O)cc12	0	0	0	0	0	0
CCOC(=O)Cn1nnnc1C(C(C)C)N(Cc1cccs1)Cc1cc2cc(C)ccc2[nH]c1=O (stereo unspecified)	0	0	0	0	0	75.0
Cc1cccc(Nc2nc(NCc3ccco3)c3ccccc3n2)c1	72	0	0	0	79	0
Cc1cc(C)n(C(=O)CNC(=O)C2COc3ccccc3O2)n1 (stereo unspecified)	0	0	0	0	0	0
CCn1c2ccccc2c2nnc(SCC(=O)NCCOC)nc21	35	0	0	0	0	0
CSc1nc2ccc(NC(=O)C3CC(=O)N(Cc4ccco4)C3)cc2s1 (stereo unspecified)	0	0	0	0	0	75
Cc1ccc(S(=O)(=O)N(C)CCCC(=O)Nc2cc(C)ccc2C)cc1	0	0	0	0	0	0
COc1ccc(-c2csc(NC(=O)c3cccs3)c2C(=O)O)cc1OC	0	0	0	0	0	0
COCCNC(=O)c1cnn2c(C(F)F)cc(-c3ccccc3)nc12	0	0	0	79	0	0
CCOC(=O)c1c(C)oc(NC(=O)COc2ccc(Cl)cc2C)c1C#N	0	0	0	0	0	0
CN(C)S(=O)(=O)c1cccc(NC(=O)c2cc3c(=O)n4ccccc4nc3s2)c1	0	0	0	0	0	0
COC(=O)c1cc2nc(-c3ccc(OC)c(OC)c3)cc(C(F)(F)F)n2n1	0	0	0	0	0	0
NC(=O)c1cc2nc(-c3ccco3)cc(C(F)(F)F)n2n1	63	65	0	68	0	64
O=C(COc1ccccc1-c1ccccc1)N/N=C/c1ccncc1	61	59	55	55	58	60
CC(C)CNC(=O)c1ccccc1NC(=O)CSCc1ccccc1	0	0	0	0	0	0
COc1ccc(/C=N/Nc2ncnc3sc(C)c(C)c23)cc1	0	0	0	0	0	0
Cc1ccc2c(c1)c1nnc(SCC(=O)Nc3cccc(Cl)c3C)nc1n2CC(=O)O	0	0	0	74.0	0	0
CCCCCn1c(SCCc2ccccc2)nc2c1c(=O)[nH]c(=O)n2C	0	0	0	0	0	0
Nc1[nH]nc2ncc3cc4ccccc4nc3c12	0	0	0	68	0	0
Cc1ccccc1Nc1nc(NCc2ccco2)c2ccccc2n1	0	0	0	0	0	0
O=C(Nc1ccc(N2CCN(C(=O)c3cccs3)CC2)cc1)c1cccnc1	0	0	0	0	0	0
COc1ccc(-c2csc(C3=C(O)CN(C(C)C)C3=N)n2)cc1OC	76	76	0	73	0	73
SMILES	Rab2 wt GTP	HRas wt GTP bind	Rac1 mut GTP	Rac1 wt GTP bind	Rab7 wt GTP bind	Cdc42 wt GTP
CN(/N=C/c1ccc(Br)o1)C1=NS(=O)(=O)c2ccccc21	0	0	0	77	0	0
Cc1ccc(COc2ccsc2C(=O)O)cc1	0	0	0	0	0	120[activator]
CCOC(=O)C1(Cc2ccccc2C(F)(F)F)CCN(CC(O)CO)CC1 (stereo unspecified)	0	0	0	0	0	0
O=c1c2ccccc2nc2c3ccccc3c(NCc3ccccn3)nn12	74	76	0	65	0	75
CCCCn1c(SCC(=O)c2ccccc2)nc2c1c(=O)[nH]c(=O)n2C	36	41	36	33	21	38
O=C(NCc1ccco1)c1cnn2c(C(F)F)cc(-c3ccccc3)nc12	0	0	0	0	0	0
COc1cc(NC(=O)c2cccs2)c(OC)cc1NC(=O)CCC(=O)Nc1cccc2ncccc12	71	73	0	67	0	74
CCC(=O)Nc1nc(-c2ccc3c(c2)OCCO3)cs1	0	0	0	0	0	0
